Measurements from PubChem BioAssay (Tox21).
Results filed as inconclusive are left out. Calls of active or inactive are those of the source. Unless noted, calls come from the whole dose curve; as a rule, active = well fitted curve in the direction sought with a large enough effect in the repeat runs; inconclusive = weak or mixed curves; inactive = no such curve, though single readings can be large; an effect the other way counts as inactive or inconclusive.

Legend:
[1] = A CellTox Green Cytotoxicity Assay to monitor cytotoxicity in HepG2 cells - 8 hour (AID 1224890); details: CellTox Green fluorescence; series mostly up to 76.8 µM; note: nearly all actives have a fitted effect of over 45% in size
In short: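 HepG2 cells, 600/well, preincubated 5 h with CellTox Green dye, then exposed to Tox21 compounds in DMSO at 37 C for up to 40 h. Dead-cell DNA fluorescence read at the indicated time point.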

[2] = qHTS assay to identify small molecule antagonists of the estrogen receptor alpha (ER-alpha) signaling pathway using the BG1 cell line in the presence of 0.1 nM 17-beta-estradiol - cell viability counter screen (AID 1259241); details: VM7Luc4E2 (BG1) viability, CellTiter-Fluor protease, 22 h, 0.1 nM estradiol agonist added; series mostly up to 92.4 µM; note: nearly all actives have a fitted effect of over 40% in size
In short: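 VM7Luc4E2, 4,000 cells/well, phenol red-free medium + 10% charcoal-stripped FBS; 24 hr plating; cpd + 0.1 nM E2 final, 22 hr 37C/5% CO2; CellTiter-Fluor 30 min, fluorescence.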

[3] = qHTS assay to identify small molecule antagonists of the androgen receptor (AR) signaling pathway using the MDA cell line in the presence of 0.5 nM R1881 - cell viability counter screen (AID 1259242); details: MDA-kb2 viability, CellTiter-Fluor protease fluorescence, 16 h; series mostly up to 92.4 µM; note: nearly all actives have a fitted effect of over 45% in size
In short: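 MDA-kb2 cells (MMTV-luciferase, AR/GR responsive) were treated with compounds plus 0.5 nM R1881 (final) for 16 hr at 37C, 0% CO2. Viability was then read in the same wells as live-cell protease fluorescence (CellTiter-Fluor, 30 min).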

[4] = biological target: Estrogen receptor (Homo sapiens) (UniProt P03372); test: qHTS assay to identify small molecule antagonists of the estrogen receptor alpha (ER-alpha) signaling pathway using the BG1 cell line in the presence of 0.1 nM 17-beta-estradiol (AID 1259244); details: VM7Luc4E2 (BG1) ERE-luciferase, antagonist mode, 0.1 nM E2, 22 h; series mostly up to 92.4 µM; note: nearly all actives have a fitted effect of over 50% in size
In short: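 VM7Luc4E2 cells (endogenous full-length ER-alpha, 4×ERE-luciferase), kept 5 days in phenol red-free, charcoal-stripped FBS medium; 4,000 cells/well. Compounds added with 0.1 nM (final) 17beta-estradiol, 22 hr at 37C; luminescence read with ONE-Glo after 30 min.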

[5] = qHTS assay to identify small molecule phospholipidosis (PLD) inducers (AID 1259344; active = well fitted curve in the direction sought with a large enough effect; an effect the other way counts as inactive or inconclusive); details: HepG2 phospholipidosis, LipidTOX Red imaging, 24 h; series mostly up to 38.3 µM
In short: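 HepG2 cells grown on collagen I take up LipidTOX Red while exposed to compound for 24 h; after fixation they are imaged at 20x and pit metrics are extracted.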

[6] = qHTS assay to identify small molecule HDAC inhibitors (AID 1259364); details: HCT-116 HDAC-Glo I/II luminescence, 2 h; series mostly up to 92.4 µM; note: top concentration of the series differs between compounds; nearly all actives have a fitted effect of over 45% in size
In short: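 Wild-type HCT-116 cells, plated overnight at 37 C, exposed to compounds 2 hr at 37 C; luminogenic HDAC-Glo substrate then added 30 min at room temperature. Luminescence reports relative endogenous class I/II HDAC activity.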

[7] = qHTS assay to identify small molecule HDAC inhibitors - cell viability counter screen (AID 1259365); details: HCT-116 viability, CellTiter-Glo ATP luminescence, 2 h; series mostly up to 92.4 µM; note: nearly all actives have a fitted effect of over 50% in size
In short: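 Luminescence from CellTiter-Glo, developed 30min at room temperature, reports viability of wild-type HCT-116 cells treated 2hr with compounds at 37 C and 5% CO2 after overnight plating.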

[8] = qHTS assay to identify small molecule agonists of the sonic hedgehog signaling (Shh) pathway - cell viability counter screen (AID 1259366); details: NIH/3T3 Gli1-Luc viability, CellTiter-Fluor, 24 h; series mostly up to 92.4 µM; note: nearly all actives have a fitted effect of over 50% in size
In short: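 Cytotoxicity counter screen run in the same wells as the Shh reporter assay. NIH/3T3 cells carrying a Gli1 response element–driven luciferase were treated with DMSO-dissolved compounds for 24hr, and live-cell protease activity was measured with CellTiter-Fluor.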

[9] = qHTS assay to identify small molecule antagonists of the sonic hedgehog signaling (Shh) pathway - cell viability counter screen (AID 1259367); details: NIH/3T3 Gli1-Luc viability, CellTiter-Fluor, 24 h; series mostly up to 92.4 µM; note: nearly all actives have a fitted effect of over 55% in size
In short: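 After a 4 hr settling period, 3T3 Gli1-Luc cells were treated with DMSO-dissolved chemicals and conditioned medium, kept 24 hr at 37C in 5% CO2, and assayed for viability by CellTiter-Fluor fluorescence following 1 hr reagent incubation.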

[10] = qHTS assay to identify small molecule agonists of the sonic hedgehog signaling (Shh) pathway (AID 1259368; calls by dose curve;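 note: NIH/3T3-derived 3T3Gli1-Luc cells carrying a stable Gli1-driven firefly luciferase reporter; nearly all actives have a fitted effect of over 15% in size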); details: NIH/3T3 Gli1-Luc reporter, luciferase, 24 h; series mostly up to 92.4 µM
In short: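 NIH/3T3-derived 3T3Gli1-Luc cells with stably integrated Gli1-driven firefly luciferase, 2,000 cells/well, compounds added after 4 hr. Incubated 24 hr at 37C, 5% CO2; luminescence read after 30 min with luciferase reagent at room temperature.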

[11] = qHTS assay to identify small molecule antagonists of the sonic hedgehog signaling (Shh) pathway (AID 1259369; calls by dose curve; note: nearly all actives have a fitted effect of over 45% in size); details: NIH/3T3 Gli1-Luc reporter, Shh antagonist, luminescence 24 h; series mostly up to 92.4 µM
In short: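 NIH/3T3-derived Gli1-Luc reporter cells plated 4 h, dosed with compound, then stimulated with conditioned medium for 24 h at 37 C. Firefly luciferase luminescence read after 30 min with detection reagent at room temperature.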

[12] = biological target: Estrogen receptor beta (Homo sapiens) (UniProt Q92731); test: qHTS assay to identify small molecule agonists of the estrogen receptor beta (ER-beta) signaling pathway (AID 1259377; active = well fitted activation curve with a large enough effect in the signal ratio in the repeat runs, not every such curve was filed as active; the % refers to the signal ratio); details: ER-beta-UAS-bla HEK293T, beta-lactamase FRET ratio, 16 h; series mostly up to 92.4 µM
In short: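 HEK293T ER-beta-UAS-bla; 2% charcoal-stripped FBS; cells pre-incubated 6 hr, compound 16 hr, 37C/5% CO2; LiveBLAzer B/G FRET substrate 2 h RT; fluorescence intensity read.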

[13] = biological target: Estrogen receptor beta (Homo sapiens) (UniProt Q92731); test: qHTS assay to identify small molecule antagonists of the estrogen receptor beta (ER-beta) signaling pathway (AID 1259378; active = well fitted inhibition curve with a large enough effect in the signal ratio in the repeat runs, not every such curve was filed as active; the % refers to the signal ratio); details: ER-beta-UAS-bla HEK293T, beta-lactamase FRET ratio, 16 h; series mostly up to 92.4 µM
In short: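 ER-beta-UAS-bla HEK293T (GripTite) cells in 2% charcoal-stripped FBS medium were preincubated 6 hr at 37C, dosed with compound, then stimulated with 1 nM E2 (final) for 16 hr; beta-lactamase reporter read by B/G FRET fluorescence after 2 hr substrate loading.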

[14] = qHTS assay to identify small molecule agonists of the androgen receptor (AR) signaling pathway in the presence of an antagonist - cell viability counter screen (AID 1259379); details: MDA-kb2 viability, CellTiter-Fluor, 16 h; series mostly up to 92.4 µM;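 note: MDA-kb2 human breast cancer cells carrying an MMTV luciferase reporter; nearly all actives have a fitted effect of over 25% in size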
In short: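 MDA-kb2 cells (MMTV-luciferase, AR/GR), 3,000/well, 5 h attachment, then 3.0 µM nilutamide (final) and compounds at 15 concentrations. Viability by CellTiter-Fluor fluorescence after 16 h at 37 °C, 0% CO2, in the reporter wells.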

[15] = qHTS assay to identify small molecule agonists of the estrogen receptor beta (ER-beta) signaling pathway - cell viability counter screen (AID 1259380); details: ER-beta-bla HEK293T viability, CellTiter-Glo luminescence, 16 h; series mostly up to 92.4 µM; note: nearly all actives have a fitted effect of over 30% in size
In short: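 ER-beta-UAS-bla HEK293T cells in medium with 2% charcoal-stripped FBS, pre-incubated 6 hr, then treated 16 hr at 37C. Cytotoxicity read in the same wells by CellTiter-Glo luminescence after 30 min at room temperature.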

[16] = qHTS assay to identify small molecule antagonists of the estrogen receptor beta (ER-beta) signaling pathway - cell viability counter screen (AID 1259382); details: ER-beta-UAS-bla HEK293T viability, CellTiter-Glo luminescence, 16 h; series mostly up to 92.4 µM; note: nearly all actives have a fitted effect of over 55% in size
In short: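 ER-beta-UAS-bla HEK293T cells in 2% charcoal-stripped FBS medium, treated with compound plus 1 nM 17-beta-estradiol for 16 h at 37C. Viability read by CellTiter-Glo luminescence after 30 min at room temperature in the same wells.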

[17] = biological target: Estrogen receptor (Homo sapiens) (UniProt P03372); test: qHTS assay to identify small molecule agonists of the estrogen receptor alpha (ER-alpha) signaling pathway in the presence of an antagonist (AID 1259383; calls by dose curve; note: top concentration of the series differs between compounds; nearly all actives have a fitted effect of over 15% in size); details: VM7Luc4E2 cells, ERE-luciferase, +ICI-182,780, 22 h; series mostly up to 92.4 µM
In short: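 VM7Luc4E2 cells express endogenous full-length ER-alpha with an ERE-luciferase reporter and were hormone-deprived for 5 days. Compounds at 15 concentrations were added with 10.0nM ICI-182,780 for 22hr at 37C. Luminescence was read with ONE-Glo.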

[18] = qHTS assay to identify small molecule agonists or antagonists of the thyroid stimulating hormone receptor (TSHR) signaling pathway - wild type cell line counter screen (AID 1259384; calls by dose curve); details: HEK293 wild type, cAMP HTRF counter-screen, active compounds read high; series mostly up to 92.4 µM
In short: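 Wild-type HEK293 cells were plated 18 h at 37 C/5% CO2, pin-dosed with compound plus Ro20-1724 medium, held 30 min at room temperature, then given cAMP-d2 and anti-cAMP-cryptate; fluorescence was read after 1 h. Fifteen concentrations, triplicate.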

[19] = biological target: Androgen receptor (Homo sapiens) (UniProt P10275); test: qHTS assay to identify small molecule antagonists of the androgen receptor (AR) signaling pathway using the MDA cell line in the presence of 0.5 nM R1881 (AID 1259243); details: MDA-kb2 MMTV-luciferase, R1881 0.5 nM, 16 h; series mostly up to 42.5 µM; note: nearly all actives have a fitted effect of over 50% in size; note: potency is the fitted concentration of half-maximal effect
In short: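 MDA-kb2 cells (MMTV-luciferase, responsive to AR and GR) at 3,000/well, rested 5 h at 37C, 0% CO2, then given compounds plus 0.5 nM R1881 (final) for 16 hr. Luciferase read with ONE-Glo after 30 min at room temperature.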

[20] = biological target: Androgen receptor (Homo sapiens) (UniProt P10275); test: qHTS assay to identify small molecule agonists of the androgen receptor (AR) signaling pathway in the presence of an antagonist (AID 1259381; calls by dose curve; note: nearly all actives have a fitted effect of over 15% in size); details: MDA-kb2 MMTV-luciferase, AR agonist + nilutamide, 16 h; series mostly up to 42.5 µM
In short: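 MDA-kb2 cells carrying MMTV-luciferase (AR/GR responsive), 3,000 cells/well, co-treated with 3.0 uM nilutamide final. Compounds at 15 concentrations, 16 hr at 37C without CO2. Luciferase luminescence read after 30 min with ONE-Glo.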

Measured: Potency

Chain of Estrogen receptor beta (Homo sapiens) (Q92731 whole entry, looked up): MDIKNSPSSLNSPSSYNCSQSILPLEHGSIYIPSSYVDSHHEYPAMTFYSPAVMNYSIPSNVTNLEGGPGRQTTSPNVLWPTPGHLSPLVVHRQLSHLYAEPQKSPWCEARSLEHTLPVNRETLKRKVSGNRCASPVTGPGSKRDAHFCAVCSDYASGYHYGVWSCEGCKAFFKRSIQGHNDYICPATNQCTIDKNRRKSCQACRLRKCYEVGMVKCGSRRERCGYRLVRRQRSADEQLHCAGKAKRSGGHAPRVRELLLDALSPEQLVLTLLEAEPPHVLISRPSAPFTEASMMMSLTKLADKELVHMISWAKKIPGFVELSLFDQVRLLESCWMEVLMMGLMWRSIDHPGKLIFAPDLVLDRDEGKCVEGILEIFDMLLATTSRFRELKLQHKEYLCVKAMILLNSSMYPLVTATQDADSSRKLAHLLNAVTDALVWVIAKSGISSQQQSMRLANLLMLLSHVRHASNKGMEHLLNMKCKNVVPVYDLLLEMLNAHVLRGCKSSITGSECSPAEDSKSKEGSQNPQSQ
Chain of Estrogen receptor (Homo sapiens) (P03372 whole entry, looked up): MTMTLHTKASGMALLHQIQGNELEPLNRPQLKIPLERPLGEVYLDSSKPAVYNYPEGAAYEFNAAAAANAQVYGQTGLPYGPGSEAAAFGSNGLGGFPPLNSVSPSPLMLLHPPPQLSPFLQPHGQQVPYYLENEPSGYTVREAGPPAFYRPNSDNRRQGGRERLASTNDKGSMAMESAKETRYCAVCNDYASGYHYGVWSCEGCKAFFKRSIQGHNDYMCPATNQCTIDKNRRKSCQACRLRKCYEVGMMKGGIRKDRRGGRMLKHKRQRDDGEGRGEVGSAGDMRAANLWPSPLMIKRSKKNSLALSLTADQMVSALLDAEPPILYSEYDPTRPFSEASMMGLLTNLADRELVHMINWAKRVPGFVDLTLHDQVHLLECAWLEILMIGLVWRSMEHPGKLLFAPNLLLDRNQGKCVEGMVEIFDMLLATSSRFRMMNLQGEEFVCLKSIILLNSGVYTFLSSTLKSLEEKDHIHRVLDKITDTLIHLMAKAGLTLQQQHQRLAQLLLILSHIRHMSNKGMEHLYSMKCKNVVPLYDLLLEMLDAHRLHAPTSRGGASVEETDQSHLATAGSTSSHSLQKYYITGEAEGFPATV
Chain of Androgen receptor (Homo sapiens) (P10275 whole entry, looked up): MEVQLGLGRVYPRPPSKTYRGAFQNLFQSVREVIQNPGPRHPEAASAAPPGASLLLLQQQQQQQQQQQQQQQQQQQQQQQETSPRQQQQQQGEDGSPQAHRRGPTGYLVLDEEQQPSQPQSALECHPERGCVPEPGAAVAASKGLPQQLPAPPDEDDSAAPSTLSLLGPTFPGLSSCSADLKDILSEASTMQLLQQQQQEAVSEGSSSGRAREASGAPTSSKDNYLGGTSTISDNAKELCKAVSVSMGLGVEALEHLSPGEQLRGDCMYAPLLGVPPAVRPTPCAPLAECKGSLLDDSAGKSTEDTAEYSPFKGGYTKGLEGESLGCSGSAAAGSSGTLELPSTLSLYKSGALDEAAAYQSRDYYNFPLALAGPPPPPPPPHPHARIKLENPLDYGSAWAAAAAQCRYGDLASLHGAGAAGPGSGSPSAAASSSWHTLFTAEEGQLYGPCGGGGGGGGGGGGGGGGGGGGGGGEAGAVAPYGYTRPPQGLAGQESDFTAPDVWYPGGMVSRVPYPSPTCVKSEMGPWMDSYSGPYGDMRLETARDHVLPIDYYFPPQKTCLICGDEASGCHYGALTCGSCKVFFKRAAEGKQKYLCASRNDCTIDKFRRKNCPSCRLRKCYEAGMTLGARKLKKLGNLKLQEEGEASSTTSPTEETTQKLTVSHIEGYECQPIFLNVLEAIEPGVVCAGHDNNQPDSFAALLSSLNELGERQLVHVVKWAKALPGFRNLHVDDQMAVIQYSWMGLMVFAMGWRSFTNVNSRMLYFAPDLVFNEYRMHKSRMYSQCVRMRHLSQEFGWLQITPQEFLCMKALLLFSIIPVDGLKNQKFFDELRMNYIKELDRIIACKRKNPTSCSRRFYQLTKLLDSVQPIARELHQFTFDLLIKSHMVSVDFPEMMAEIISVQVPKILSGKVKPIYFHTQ

C[C@H](O)C(=O)Nc1c(I)c(C(=O)NC(CO)CO)c(I)c(C(=O)NC(CO)CO)c1I
inactive: [1] | [2] | [3] | [4] | [5] | [6] | [7] | [8] | [9] | [10] | [11] | [12] | [13] | [14] | [15] | [16] | [17] | [18]

CC1(C)OC(=O)Nc2ccc(Br)cc21
inactive: [1] | [2] | [3] | [4] | [6] | [7] | [8] | [9] | [10] | [11] | [14] | [15] | [20] | [16] | [17] | [18]
active: [19] 9.44 µM

CCC(C(=O)NC(N)=O)c1ccccc1 (configuration not stated)
inactive: [1] | [2] | [3] | [4] | [5] | [6] | [7] | [8] | [9] | [10] | [11] | [12] | [13] | [14] | [15] | [16] | [17] | [18]

CCOC(=O)Nc1ccc2c(c1)N(C(=O)CCN1CCOCC1)c1ccccc1S2
inactive: [1] | [2] | [3] | [19] | [4] | [5] | [6] | [7] | [8] | [9] | [10] | [12] | [14] | [15] | [20] | [16] | [17] | [18]

CCCCCN(CCCCC)C(=O)C(CCC(=O)O)NC(=O)c1ccc(Cl)c(Cl)c1 (configuration not stated)
inactive: [1] | [2] | [3] | [19] | [4] | [5] | [6] | [8] | [9] | [10] | [11] | [14] | [20] | [16] | [17] | [18]

CN(C)CCn1nnnc1SCC1=C(C(=O)O)N2C(=O)[C@@H](NC(=O)Cc3csc(N)n3)[C@H]2SC1
inactive: [1] | [2] | [3] | [19] | [5] | [6] | [7] | [8] | [9] | [10] | [14] | [15] | [20] | [16] | [18]
